From PubChem BioAssay (NCI)
Compounds without any hit were thinned out: in the full panel of roughly 79,000, 15% have a hit. Values without a mark were called inactive. The source made the active and inactive calls. No stated cut-off is given here; in the data, active means growth inhibition above about 70%; inactive means the rest.

How the values were obtained:
[1] = NCI Yeast Anticancer Drug Screen. Data for the rad50 strain (AID 155);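 further: 0% = growth of vehicle-only cultures of the same strain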; conditions: S. cerevisiae rad50 strain growth inhibition, active compounds read high
In short: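 Vehicle-treated cultures provide the reference for the growth inhibition reported for compound-exposed, repair-deficient yeast.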

[2] = NCI Yeast Anticancer Drug Screen. Data for the mec2-1 strain (AID 157); conditions: S. cerevisiae mec2-1 strain, active compounds read high
In short: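 Mutant yeast (mec2-1) grown with compound; growth inhibition relative to vehicle control reported.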

[3] = NCI Yeast Anticancer Drug Screen. Data for the sgs1 mgt1 strain (AID 161);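 further: 0% = growth of cultures given vehicle only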; conditions: S. cerevisiae sgs1 mgt1 strain, active compounds read high
In short: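 Yeast cells carrying a defined DNA-repair defect were exposed to test compounds. Growth inhibition was measured relative to vehicle-treated controls.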

[4] = NCI Yeast Anticancer Drug Screen. Data for the cln2 rad14 strain (AID 165);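 further: 0% = growth equal to vehicle treated cultures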; conditions: S. cerevisiae cln2 rad14 strain, active compounds read high
In short: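 Readout is yeast growth inhibition versus vehicle-treated controls, using a strain with cln2 and rad14 alterations exposed to compound.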

[5] = NCI Yeast Anticancer Drug Screen. Data for the bub3 strain (AID 167); conditions: S. cerevisiae bub3 mutant strain, active compounds read high
In short: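 Mutant yeast screening strain plus compound; vehicle-treated cultures serve as the 0% inhibition reference.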

[6] = NCI Yeast Anticancer Drug Screen. Data for the mlh1 rad18 strain (AID 175); conditions: S. cerevisiae mlh1 rad18 strain growth inhibition, active compounds read high
In short: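 Genetically defined yeast (DNA repair-deficient) exposed to compounds; growth inhibition determined relative to vehicle.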

[7] = at 5.0 µM (retest, dose inferred, filed as 0.5)
[8] = at 50.0 µM (retest, dose inferred, filed as 5.0)

| SMILES | growth inhibition [1, 7] | growth inhibition [1, 8] | growth inhibition ([1]; at 50.0 µM) | growth inhibition [2, 7] | growth inhibition [2, 8] | growth inhibition ([2]; at 50.0 µM) | growth inhibition [3, 7] | growth inhibition [3, 8] | growth inhibition ([3]; at 50.0 µM) | growth inhibition [4, 7] [%] | growth inhibition [4, 8] | growth inhibition ([4]; at 50.0 µM) | growth inhibition [5, 7] | growth inhibition [5, 8] | growth inhibition ([5]; at 50.0 µM) | growth inhibition [6, 7] | growth inhibition [6, 8] | growth inhibition ([6]; at 50.0 µM) |
| --- | --- | --- | --- | --- | --- | --- | --- | --- | --- | --- | --- | --- | --- | --- | --- | --- | --- | --- |
| O=c1cccccc1O | 14% | 97% (active) | 90.4% (active) | 4% | 100% (active) | 91.7% (active) | 8% | 99% (active) | 93.3% (active) | 16 | 62% | 85.7% (active) | 26% | 97% (active) | 91.5% (active) | 13% | 98% (active) | 81.1% (active) |
| CS/C(N)=N/NC(=O)CCC(=O)Nc1cc(Cl)c(Cl)cc1Cl | 3% | 16% | 24.7% | 9% | -2% | 3% | 6% | 16% | -10.2% | 13 | 13% | 15% | 4% | 4% | -0.85% | 5% | 3% | 19.5% |
| CC(C)/C=N/N(CCOC(=O)Nc1ccccc1)C(=O)Nc1ccccc1 | 8% | -6% | -3.85% | -6% | -12% | 14.3% | -1% | -6% | -12.7% | -5 | -1% | 82.2% (active) | -7% | -9% | 16.1% | -3% | -5% | 6.9% |
| Cc1cc(N/N=C/c2cccc3ccccc23)c2cc3c(cc2n1)OCO3 | 7% | 72% (active) | 99.2% (active) | 2% | 79% (active) | 99% (active) | 27% | 72% (active) | 99.1% (active) | -6 | 56% | 97.8% (active) | -3% | 75% (active) | 99.2% (active) | 20% | 91% (active) | 98.5% (active) |
| C[N+]12CC3C4CC(C3C1)C2C4 (stereo not given) | -19% | -27% | 4.05% | -15% | -13% | -2.9% | -3% | 4% | 12.6% | 29 | 13% | 1.3% | -6% | -12% | 13.6% | -23% | -15% | 7.95% |
| CCNc1ccc2c(c1)Cc1ccccc1-2 | 45% | 91% (active) | 95.2% (active) | 4% | 38% | 59.8% | 62% | 90% (active) | 96% (active) | 3 | 73% (active) | 71.8% (active) | -11% | 33% | 12.1% | 27% | 87% (active) | 90.7% (active) |
| O=C(O)CC1(C(=O)O)CCCCC1 | -9% | 15% | -16.4% | -4% | -1% | -16.6% | -5% | -13% | -21.6% | 6 | 0% | 18.4% | -13% | -14% | -6.9% | 11% | 17% | 2.7% |
| NC(=O)/C=C/C(=O)c1c(Cl)cccc1Cl | 97% (active) | 100% (active) | 91.1% (active) | 99% (active) | 100% (active) | 92% (active) | 99% (active) | 100% (active) | 91.7% (active) | 46 | 98% (active) | 90.3% (active) | 99% (active) | 100% (active) | 88.3% (active) | 100% (active) | 100% (active) | 91% (active) |
| Cc1ccc2c(c1)CC1(C2)Cc2ccc(C)cc2C1=O (stereo not given) | 6% | 73% (active) | 25.4% | -20% | 85% (active) | 17.6% | -28% | 75% (active) | 54.3% | 29 | 39% | 21.4% | -5% | 88% (active) | 64.8% | 5% | 65% | 44.1% |
| O=C1NC(=O)N(c2ccc(Cl)c(Cl)c2)C1=O | -1% | 8% | 71.2% (active) | 1% | 8% | 36.5% | 0% | 7% | 41.5% | -4 | 5% | 24.8% | -5% | -1% | 44.5% | -4% | 4% | 27.9% |
